Compounds without any hit were thinned out: in the full panel of roughly 83,000, 20% have a hit.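 Plates (96-well) were seeded with cells, treated with compound at one concentration, and incubated for 48 hours before percent growth was determined.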 A number with no mark means an inactive call. The source made the active and inactive calls. How the source made its calls: active means growth percent below 10; inactive means the rest.
What was measured:
Assay in all cases: NCI-60 one-dose screen, 48 h (100 = growth as untreated, 0 = no growth, -100 = all killed)
Settings in all cases: 10 µM unless noted
DU-145 prostate = tested on: DU-145 prostate
K-562 leukemia = tested on: K-562 leukemia
MALME-3M melanoma = tested on: MALME-3M melanoma
MDA-MB-231 breast = tested on: MDA-MB-231 breast
RXF 393 renal = tested on: RXF 393 renal
SF-268 CNS = tested on: SF-268 CNS
SF-295 CNS = tested on: SF-295 CNS
SF-539 CNS = tested on: SF-539 CNS
UACC-257 melanoma = tested on: UACC-257 melanoma
M14 melanoma = tested on: M14 melanoma

Row | Compound | growth (DU-145 prostate) | growth (K-562 leukemia) | growth (MALME-3M melanoma) | growth (MDA-MB-231 breast) | growth (RXF 393 renal) | growth (SF-268 CNS) | growth (SF-295 CNS) | growth (SF-539 CNS) | growth (UACC-257 melanoma) | growth (M14 melanoma)
1 | C=C1CC[C@@H]2[C@](C)(COC(C)=O)[C@H](OC(C)=O)CC[C@@]2(C)[C@@H]1CC(Nc1ccc(S(=O)(=O)Nc2ncccn2)cc1)C1=CCOC1=O (stereo not given in full) | 14.9% | 4.6% (active) | -4.93% (active) | -1.01% (active) | -70% (active) | 18.3% | 68% | -69% (active) | 16.6% | 4.76% (active)
2 | Cc1ccc(NC(=O)c2sc3nc(C)c(Br)c(C)c3c2N)cc1 | 66.6% | 95.5% | 53.8% | 55.3% | 43.3% | 49% | 60% | 65.1% | 90.3% | 79%
3 | COc1cc2ncnc(Nc3ccc(S(=O)(=O)Nc4cc(C)on4)cc3)c2cc1OCCCN1CCN(c2ccc(F)cc2)CC1 | 112% | 89.8% | 99.3% | 89.6% | 105% | 97.9% | 102% | 96.4% | 106% | 108%
4 | COc1ccc(C/C(C)=C(/c2ccc(OCCN(C)C)cc2)c2ccc(OC(=O)NCc3ccccc3)cc2)cc1 | 81.1% | -29.2% (active) | 88.5% | 57.9% | 60.3% | 72.9% | 88% | 88.9% | 75.8% | 25.1%
5 | CCOC(=O)c1c(C(=O)c2cn(C)c3ccc(Br)cc23)c(-c2cn(C)c3ccc(Br)cc23)n(NC(=O)OC(C)(C)C)c1C | 97.9% [100 µM] | 89.1% [100 µM] | 32.8% [100 µM] | 51.2% [100 µM] | 24.2% [100 µM] | 82.4% [100 µM] | 33% [100 µM] | 48.3% [100 µM] | 94.8% [100 µM] | 82.7% [100 µM]
6 | Cc1ccc(Nn2c(SCC(=O)Nc3nc(-c4ccccc4)cs3)nc(C)c2C)cc1 | 83.4% | 37.7% | 92% | 46% | 61.5% | 81.7% | 46.1% | 73.7% | 54.1% | 77%
7 | Nc1nc2ccccc2c2c(=O)c3cccc(Cl)c3sc12 | 94.7% | 91.7% | 101% | 78.9% | 106% | 102% | 97.9% | 88.4% | 104% | 96.9%
8 | Cc1ccc(-c2nc(N3CCCNCC3)c3oc(-c4ccccc4)nc3n2)cc1 | -15.2% (active) | -63.6% (active) | -92.4% (active) | -91.7% (active) | -74.3% (active) | -42.9% (active) | -89.6% (active) | -91.4% (active) | -82.2% (active) | -94.7% (active)
9 | O=C(Nc1nc2cc(C(=O)N3CCN(C(c4ccccc4)c4ccccc4)CC3)ccc2o1)c1ccc(NC2CCCCC2)c([N+](=O)[O-])c1 | 61.9% | 47% | 68.7% | 75% | 74.9% | 58.2% | 42.1% | 59.9% | 62.2% | 58.2%
10 | COc1cc2c(cc1OC)C(C)N(S(N)(=O)=O)CC2 (stereo not given) | 105% | 103% | 105% | 101% | 113% | 96.2% | 104% | 97.7% | 100% | 91.8%
11 | O=S(=O)(c1ccccc1)n1cc2c(c1)-c1nc(Nc3ncccn3)sc1CC2 | 34.6% | 73.8% | 50.3% | 52.5% | 34.6% | 66.3% | 67.3% | 35.6% | 50.4% | 45.8%
12 | COc1ccc(\C=N/N=C(N)/C(N)=N\N=C/c2ccc(OC)cc2)cc1 | 113% | 99.9% | 106% | 107% | 96.9% | 100% | 97.3% | 92.7% | 121% | 111%
13 | CC(C)(Sc1cc(C(C)(C)C)c(OC(=O)CCCC(=O)O)c(C(C)(C)C)c1)Sc1cc(C(C)(C)C)c(OC(=O)CCCC(=O)O)c(C(C)(C)C)c1 | 51.4% | 35.1% | 46.2% | 57.8% | 37.6% | 28.6% | 33.7% | 6.97% (active) | 46.7% | 45.5%
14 | CCCCn1c(=O)[nH]c(N)c([C@@H]2c3c([nH]c(=O)n(CCCC)c3=O)Oc3ccc4ccccc4c32)c1=O | 47.5% | 76.3% | 38.5% | 55.4% | 99.6% | 8.16% (active) | 89.1% | 95.8% | 93% | 31.1%
15 | COc1ccc(/C=N\Nc2nc(SCCC(C)C)nc(-c3ccc(OC)cc3)c2C#N)cc1 | 72.8% | 82% | 64.6% | 77.6% | 80.5% | 78.9% | 17.4% | 24.6% | 91.6% | 87.6%
16 | COc1ccc(-c2cc(-c3cccnc3)nc3sc4c(=O)[nH]c(-c5ccc(Cl)cc5)nc4c23)cc1OC | 105% | 85.7% | 115% | 76.7% | 103% | 93.4% | 99.5% | 96.1% | 97.5% | 106%
17 | Cc1[nH]c(C(=O)Nc2ccccc2OC2CCNCC2)c(Cl)c1Cl | 16.4% | -2.5% (active) | -49.5% (active) | -43.4% (active) | -85.4% (active) | 39.4% | -20.2% (active) | -94.1% (active) | 13.7% | -51.6% (active)
18 | CCOC(=O)c1cc(C)n(-c2ccc(C(=O)O)cc2)c1C | 7.16% (active) | 116% | 130% | 80% | 80.8% | 92.3% | 90.7% | 105% | 96.5% | 89.7%
19 | Cc1cc(C(=O)Nc2ncc(Cc3cccc(C(F)(F)F)c3)s2)c2ccccc2n1 | 57.4% | 7.79% (active) | 26.8% | 56.4% | 31.1% | 37.2% | 15.1% | 21.9% | 43.3% | 3.81% (active)

Row | Compound | growth (DU-145 prostate) | growth (K-562 leukemia) | growth (MALME-3M melanoma) | growth (MDA-MB-231 breast) | growth (RXF 393 renal) | growth (SF-268 CNS) | growth (SF-295 CNS) | growth (SF-539 CNS) | growth (UACC-257 melanoma) | growth (M14 melanoma)
20 | COc1ccc(C/C(C)=C(\c2ccc(Cl)cc2)c2ccc(OCCN3CCCCC3)cc2)cc1 | 110% | 67.3% | 106% | 93.3% | 85.1% | 99.6% | 101% | 93.6% | 104% | 93.3%
21 | COc1cc(-c2csc(NC(=O)c3ccc(N4CCOCC4)c(C(F)(F)F)c3)n2)cc(OC)c1OC | 53.4% | 18.9% | 29.3% | 71.4% | 62% | 40% | 21.9% | 49.6% | 26.6% | 12.9%
22 | COc1cc(OCc2cccc(Br)c2C)cc(OC)c1C=O | 91.3% | 67% | 114% | 95.2% | 75.1% | 91.9% | 86.7% | 91.9% | 83% | 90.9%
23 | O=C(CN1C(=O)S/C(=C\C(Cl)=C\c2ccccc2)C1=O)NCCc1ccc(O)cc1 | 18.2% | 10.1% | 52.1% | 30.4% | -22.7% (active) | 60.7% | 44% | 15.6% | 60.9% | -26.7% (active)
24 | O=C(Nc1cccc(-c2ccc(Cl)c(C(F)(F)F)c2)c1)C1CCN(Cc2cccc3cccnc23)CC1 | 10.8% | -6.99% (active) | -75.6% (active) | -24.1% (active) | 8.93% (active) | 40.1% | -43.9% (active) | -88.7% (active) | 19.8% | -68.5% (active)
25 | CC(C)=CC(=O)OCC(=O)O[C@@H]1C[C@]2(C(C)C)O[C@@]1(C)[C@@H]1CC[C@@H](C)[C@H]1[C@@H]2OC(=O)/C=C/c1ccccc1 | 96.8% | 60.7% | 99.8% | 90.9% | 1.65% (active) | 62.3% | 95.4% | 104% | 86.8% | 88.1%
26 | CCCNc1nc2ccccc2c2c1S(=O)(=O)c1ccc(Cl)cc1C2=O | 19.4% | 8.48% (active) | 21.9% | -0.717% (active) | 12% | 20.4% | 15.8% | 6.35% (active) | 17.8% | 5.71% (active)
27 | CC/C(=C(/c1ccc(Cl)cc1)c1ccc(OCCN(C)C)cc1)c1ccc(Cl)cc1 | 77.7% | 16% | 73.9% | 83.3% | 68.5% | 77.4% | 69.7% | 86.2% | 72.2% | 88.1%
28 | NC(Cc1ccc(O)c([N+](=O)[O-])c1)C(=O)O (stereo not given) | 106% | 101% | 109% | 113% | 108% | 99.8% | 117% | 100% | 99.8% | 101%
29 | CCCC/C=C/[C@@H]1C[C@H]1CCO | 116% | 103% | 93.6% | 99.2% | 108% | 104% | 98.2% | 103% | 91.5% | 98.9%
30 | CCC(C)N(CCNc1cc(OC)cc2cccnc12)CC(C)C (stereo not given) | 112% | 83.1% | 119% | 87.8% | 122% | 96.4% | 110% | 115% | 99.8% | 110%
31 | O=S(=O)(Nc1ccc(Cl)c(C(F)(F)F)c1)c1ccc(-c2cnc(C3CC3)o2)cc1 | 15.5% | 5.12% (active) | 28.7% | 15.6% | 8.55% (active) | 13.7% | 22.2% | -35.8% (active) | -0.635% (active) | 10.9%
32 | CC(C)c1ccc(C(=O)Nc2sc3c(c2C(N)=O)CCC(=O)C3)cc1 | 31.2% | 1.14% (active) | -23.8% (active) | -54.4% (active) | -7.12% (active) | 17.8% | -3.53% (active) | -68.8% (active) | -11.8% (active) | -55.6% (active)
33 | CCN1C(=O)N(CC)C2C1NN=c1s/c(=C\c3ccccc3F)c(=O)n12 (stereo not given) | 2.54% (active) | 8.14% (active) | 52.6% | 15.2% | 52% | 44.6% | 12.4% | -18.1% (active) | 53.1% | 2.5% (active)
34 | Cc1cc(=O)oc2cc(OCc3nn4c(Nc5nc6ccccc6s5)c(-c5ccccc5)nc4s3)ccc12 | 97.7% | -59.3% (active) | 93.7% | 83.1% | 102% | 86.1% | 90.2% | 96.1% | 93.9% | 100%
35 | O=C(OC(CO)C(=O)NC12CC3CC(CC(C3)C1)C2)c1ccc(Cl)cc1 (stereo not given) | 103% | 95.5% | 104% | 105% | 103% | 104% | 100% | 96% | 100% | 97.6%
36 | COc1cc(-c2nc3sccn3c2-c2ccnc(NCCNS(=O)(=O)c3ccccc3)n2)ccc1F | 61.4% | 28.3% | 49.2% | 48.8% | 21.5% | 48.6% | 66.4% | 83.8% | 62.4% | 38.6%
37 | CNC(=O)c1[nH]cc(-c2ccc(OC)cc2)c1-c1cc(OC)c2c(c1OC)OCO2 | 110% | 105% | 95% | 100% | 97.5% | 101% | 97.6% | 103% | 104% | 101%

Reference: PubChem BioAssay (NCI)
